Paper PMC10812921, “Transcriptional Coactivator BOB1 (OBF1, OCA-B) Modulates the Specificity of DNA Recognition by the POU-Domain Factors OCT1 and OCT2 in a Monomeric Configuration”

Columns and labels:
[1] = target: POU1 (OCT1 POU domain) (human, UniProt P14859 260-458); assay: EMSA-SELEX-seq; no BOB1; 20 mM Tris-HCl pH 7.6, 140 mM NaCl, 10% glycerol, 0.5 mM EDTA, 0.05% Triton X-100, 0.1 mg/mL BSA, 0.1 mg/mL poly(dI-dC), 5 mM DTT, room temperature, 20 min; high values mean tight binding; settings: protein: recombinant; dsDNA, one strand shown
Procedure, shortened: (§1)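 Binding preference is the percentage of sequenced 8-mers matching a motif pattern. Tagged POU-domain proteins expressed in E. coli BL21 were purified under denaturing conditions and renatured. For binding, 30 ng protein met 300 ng of a PCR-amplified double-stranded random 35-nt library, with or without 28 ng coactivator protein, in 20 μL Tris–HCl pH 7.6 binding buffer for 20 min at RT. Complex bands were cut from native 6% PAGE, eluted and PCR-amplified over four rounds, then Illumina-sequenced.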

[2] = target: T1, POU2 (OCT2 POU domain) (human, UniProt P09086 175-386); assay: as above; settings: protein: recombinant; dsDNA, one strand shown
T1 sequence: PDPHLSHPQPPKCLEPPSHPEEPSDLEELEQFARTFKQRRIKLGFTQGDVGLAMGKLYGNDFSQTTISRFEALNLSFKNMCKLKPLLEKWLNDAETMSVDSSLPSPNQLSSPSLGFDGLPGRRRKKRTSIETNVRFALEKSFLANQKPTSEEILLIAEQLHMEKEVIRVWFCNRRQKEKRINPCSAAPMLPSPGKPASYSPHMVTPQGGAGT
Procedure, shortened: as §1

[3] = target: POU1 (OCT1 POU domain);BOB1 (OBF1, OCA-B) (human;human, UniProt P14859;Q16633 260-458;1-256, |); assay: EMSA-SELEX-seq; with BOB1 (ternary complex band); 20 mM Tris-HCl pH 7.6, 140 mM NaCl, 10% glycerol, 0.5 mM EDTA, 0.05% Triton X-100, 0.1 mg/mL BSA, 0.1 mg/mL poly(dI-dC), 5 mM DTT, room temperature, 20 min; high values mean tight binding; settings: protein: recombinant;recombinant; copies: 1;1; dsDNA, one strand shown
Procedure, shortened: as §1

[4] = target: T2, POU2 (OCT2 POU domain);BOB1 (OBF1, OCA-B) (human;human, UniProt P09086;Q16633 175-386;1-256, |); assay: as above; settings: protein: recombinant;recombinant; copies: 1;1; dsDNA, one strand shown
T2 sequence 1: T1 sequence
T2 sequence 2: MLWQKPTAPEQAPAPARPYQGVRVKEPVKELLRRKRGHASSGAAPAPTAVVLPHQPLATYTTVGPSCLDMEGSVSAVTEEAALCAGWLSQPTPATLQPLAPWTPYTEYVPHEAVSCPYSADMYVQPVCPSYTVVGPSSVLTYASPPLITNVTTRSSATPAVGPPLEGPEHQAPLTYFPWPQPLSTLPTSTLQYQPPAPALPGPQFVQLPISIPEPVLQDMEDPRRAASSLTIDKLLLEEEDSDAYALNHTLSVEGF
Procedure, shortened: as §1

Sequence of POU1 (OCT1 POU domain) (P14859 260-458): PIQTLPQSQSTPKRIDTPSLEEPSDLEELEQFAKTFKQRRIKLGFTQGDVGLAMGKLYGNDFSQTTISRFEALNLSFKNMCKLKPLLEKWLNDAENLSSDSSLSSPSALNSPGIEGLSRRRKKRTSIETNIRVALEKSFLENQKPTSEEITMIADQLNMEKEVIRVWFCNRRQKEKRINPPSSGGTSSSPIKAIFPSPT

Sequence | binding signal [1] | binding signal [2] | binding signal [3] | binding signal [4]
AGTCGAAT | 0.061 % of ANNNNAAN 8-mers | 0.0604 % of ANNNNAAN 8-mers | 0.0468 % of ANNNNAAN 8-mers | 0.0611 % of ANNNNAAN 8-mers
ACCGTAAG | 0.0191 % of ANNNNAAN 8-mers | 0.0155 % of ANNNNAAN 8-mers | 0.0195 % of ANNNNAAN 8-mers | 0.0281 % of ANNNNAAN 8-mers
AGTGCAAC | 0.0118 % of ANNNNAAN 8-mers | 0.0219 % of ANNNNAAN 8-mers | 0.0113 % of ANNNNAAN 8-mers | 0.0215 % of ANNNNAAN 8-mers
AGCTGAAC | 0.0156 % of ANNNNAAN 8-mers | 0.0196 % of ANNNNAAN 8-mers | 0.0176 % of ANNNNAAN 8-mers | 0.019 % of ANNNNAAN 8-mers
ACCCCAAT | 0.0145 % of ANNNNAAN 8-mers | 0.0167 % of ANNNNAAN 8-mers | 0.0172 % of ANNNNAAN 8-mers | 0.019 % of ANNNNAAN 8-mers
AATTAAAT | 0.333 % of ANNNNAAN 8-mers | 0.39 % of ANNNNAAN 8-mers | 0.19 % of ANNNNAAN 8-mers | 0.173 % of ANNNNAAN 8-mers
ATAAGAAA | 0.1 % of ANNNNAAN 8-mers | 0.0955 % of ANNNNAAN 8-mers | 0.118 % of ANNNNAAN 8-mers | 0.0826 % of ANNNNAAN 8-mers
ATTGAAAC | 0.0431 % of ANNNNAAN 8-mers | 0.0322 % of ANNNNAAN 8-mers | 0.0406 % of ANNNNAAN 8-mers | 0.0396 % of ANNNNAAN 8-mers
ATCCGAAG | 0.0275 % of ANNNNAAN 8-mers | 0.0299 % of ANNNNAAN 8-mers | 0.0304 % of ANNNNAAN 8-mers | 0.0338 % of ANNNNAAN 8-mers
ACTTTAAA | 0.0713 % of ANNNNAAN 8-mers | 0.0817 % of ANNNNAAN 8-mers | 0.0652 % of ANNNNAAN 8-mers | 0.0495 % of ANNNNAAN 8-mers
ACAAGAAC | 0.0214 % of ANNNNAAN 8-mers | 0.0201 % of ANNNNAAN 8-mers | 0.0144 % of ANNNNAAN 8-mers | 0.0297 % of ANNNNAAN 8-mers
AGGCGAAG | 0.024 % of ANNNNAAN 8-mers | 0.0305 % of ANNNNAAN 8-mers | 0.0242 % of ANNNNAAN 8-mers | 0.0297 % of ANNNNAAN 8-mers
AGTGAAAG | 0.0469 % of ANNNNAAN 8-mers | 0.0409 % of ANNNNAAN 8-mers | 0.0624 % of ANNNNAAN 8-mers | 0.0504 % of ANNNNAAN 8-mers
ACCAGAAC | 0.013 % of ANNNNAAN 8-mers | 0.0127 % of ANNNNAAN 8-mers | 0.0129 % of ANNNNAAN 8-mers | 0.0223 % of ANNNNAAN 8-mers
ATTAAAAC | 0.108 % of ANNNNAAN 8-mers | 0.122 % of ANNNNAAN 8-mers | 0.0757 % of ANNNNAAN 8-mers | 0.0718 % of ANNNNAAN 8-mers
AGGTGAAC | 0.021 % of ANNNNAAN 8-mers | 0.0259 % of ANNNNAAN 8-mers | 0.0222 % of ANNNNAAN 8-mers | 0.0264 % of ANNNNAAN 8-mers

Sequence | binding signal [1] | binding signal [2] | binding signal [3] | binding signal [4]
AAGCTAAA | 0.0347 % of ANNNNAAN 8-mers | 0.0449 % of ANNNNAAN 8-mers | 0.0453 % of ANNNNAAN 8-mers | 0.0347 % of ANNNNAAN 8-mers
ATAGTAAA | 0.12 % of ANNNNAAN 8-mers | 0.115 % of ANNNNAAN 8-mers | 0.128 % of ANNNNAAN 8-mers | 0.106 % of ANNNNAAN 8-mers
ATAACAAC | 0.0252 % of ANNNNAAN 8-mers | 0.0391 % of ANNNNAAN 8-mers | 0.0222 % of ANNNNAAN 8-mers | 0.0347 % of ANNNNAAN 8-mers
AGTGTAAT | 0.085 % of ANNNNAAN 8-mers | 0.104 % of ANNNNAAN 8-mers | 0.0679 % of ANNNNAAN 8-mers | 0.0867 % of ANNNNAAN 8-mers
ATACTAAA | 0.0648 % of ANNNNAAN 8-mers | 0.0886 % of ANNNNAAN 8-mers | 0.0499 % of ANNNNAAN 8-mers | 0.0594 % of ANNNNAAN 8-mers
ACGACAAG | 0.0175 % of ANNNNAAN 8-mers | 0.023 % of ANNNNAAN 8-mers | 0.0215 % of ANNNNAAN 8-mers | 0.0231 % of ANNNNAAN 8-mers
ATTGCAAG | 0.0271 % of ANNNNAAN 8-mers | 0.0397 % of ANNNNAAN 8-mers | 0.0336 % of ANNNNAAN 8-mers | 0.0363 % of ANNNNAAN 8-mers
AGTGAAAT | 0.138 % of ANNNNAAN 8-mers | 0.124 % of ANNNNAAN 8-mers | 0.196 % of ANNNNAAN 8-mers | 0.121 % of ANNNNAAN 8-mers
ATAAAAAA | 0.0995 % of ANNNNAAN 8-mers | 0.1 % of ANNNNAAN 8-mers | 0.0823 % of ANNNNAAN 8-mers | 0.0801 % of ANNNNAAN 8-mers
AGCGGAAA | 0.0378 % of ANNNNAAN 8-mers | 0.0472 % of ANNNNAAN 8-mers | 0.0324 % of ANNNNAAN 8-mers | 0.033 % of ANNNNAAN 8-mers
ATTACAAA | 0.0919 % of ANNNNAAN 8-mers | 0.0955 % of ANNNNAAN 8-mers | 0.08 % of ANNNNAAN 8-mers | 0.0685 % of ANNNNAAN 8-mers
ATATGAAT | 0.243 % of ANNNNAAN 8-mers | 0.316 % of ANNNNAAN 8-mers | 0.122 % of ANNNNAAN 8-mers | 0.141 % of ANNNNAAN 8-mers
ATCCTAAC | 0.0172 % of ANNNNAAN 8-mers | 0.0299 % of ANNNNAAN 8-mers | 0.023 % of ANNNNAAN 8-mers | 0.0355 % of ANNNNAAN 8-mers
AGATAAAT | 0.0892 % of ANNNNAAN 8-mers | 0.0886 % of ANNNNAAN 8-mers | 0.0617 % of ANNNNAAN 8-mers | 0.0627 % of ANNNNAAN 8-mers
AGAGGAAT | 0.0828 % of ANNNNAAN 8-mers | 0.115 % of ANNNNAAN 8-mers | 0.0652 % of ANNNNAAN 8-mers | 0.0859 % of ANNNNAAN 8-mers
